This note sets out measurements from PubChem BioAssay (NCATS).

Records with an inconclusive call do not appear. The source made the active and inactive calls. The call rests on the fitted dose curve; in most records, active means well fitted inhibition curve with a large enough effect; inconclusive means small, poorly fitted or top-dose-only effect; inactive means flat fitted curve, though single readings scatter.

Common to all, as to assay: qHTS profiling for inhibitors of Plasmodium falciparum proliferation (AID 504749); further: nearly all actives have a fitted effect of over 60% in size
Conditions in all cases: P. falciparum in erythrocytes, SYBR Green DNA, 72 h; series mostly up to 28.7 µM
On the technique in general: qHTS replaces the single test concentration by a dilution series.

In one assay the test system is N140. In outline:
(§1)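 P. falciparum-infected erythrocytes (0.3% parasitemia, 2.5% hematocrit) incubated with compound 72 h at 37 C, 5% CO2. Parasite DNA detected by SYBR Green after lysis, overnight at room temperature; normalised to 0.29 uM artemisinin and DMSO.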

A further assay deals with P93_24. The gist of the method: as §1
The next assay concerns P94_40. The gist of the method:
as §1

Another assay relates to PAD. The gist of the method: as §1
The test system of another assay is PC15. In outline: as §1
The test system of a further assay is PC26. The gist of the method:
as §1

Another assay deals with PC49. The gist of the method:
as §1

The next assay deals with SC27B. In outline: as §1
The next assay relates to TAB109. In outline: as §1
The test system of a further assay is TAB113. In outline: as §1
Potency means the concentration at half of the fitted maximal effect.

In the case of `CCCn1c(=O)[nH]c(=O)c2[nH]cnc21`, the Potency result in the assay with N140, with P93_24, with P94_40, in the assay on PAD, in the assay on PC15 and with PC26 was “inactive” in each case. For the same compound, the Potency result in the assay on PC49, in the assay on SC27B, with TAB109 and in the assay with TAB113 was “inactive” in each case.
For the compound `CCC(C(=O)OCCN(CC)CC)c1ccccc1` (stereo not given), the Potency result in the assay with N140, with P93_24, in the assay on P94_40, in the assay on PAD, with PC15 and in the assay with PC26 was “inactive” each time. The Potency result in the assay on PC49, in the assay on SC27B, in the assay on TAB109 and in the assay on TAB113 was “inactive” each time.
Take `COc1ccc(C2C(=O)c3ccccc3C2=O)cc1`: the Potency result in the assay on N140, with P93_24, in the assay on P94_40, with PAD, with PC15 and in the assay on PC26 was “inactive” in each case. The Potency entry in the assay on PC49, with SC27B, with TAB109 and with TAB113 was “inactive” throughout.
In the case of `O=C(O)c1cc2cc(Cc3cccnc3)ccc2o1`, the Potency entry with N140, in the assay on P93_24, in the assay on P94_40, in the assay with PAD, in the assay on PC15 and in the assay on PC26 was “inactive” throughout. For the same compound, the Potency result with PC49, in the assay with SC27B, with TAB109 and with TAB113 was “inactive” throughout.
Turning to `NCCCC[C@H](N[C@@H](CCc1ccccc1)C(=O)O)C(=O)N1CCC[C@H]1C(=O)O`, the Potency result in the assay on N140, with P93_24, in the assay with P94_40, in the assay with PAD, in the assay with PC15 and in the assay with PC26 was “inactive” in each case. Further, the Potency entry in the assay with PC49, with SC27B, in the assay with TAB109 and in the assay on TAB113 was “inactive” throughout.
For `CCN1CCCC1=O`, the Potency entry with N140, in the assay with P93_24, in the assay on P94_40, in the assay with PAD, in the assay with PC15 and with PC26 was “inactive” in each case. The Potency entry with PC49, in the assay with SC27B, with TAB109 and in the assay on TAB113 was “inactive” throughout.
In the case of `CC(C)(CO)[C@@H](O)C(=O)NCCCO`, the Potency result in the assay on N140, in the assay on P93_24, with P94_40, in the assay with PAD, with PC15 and in the assay on PC26 was “inactive” in each case. Besides, the Potency result with PC49, in the assay on SC27B, in the assay on TAB109 and in the assay on TAB113 was “inactive” each time.
Regarding `CCC(=O)c1c(O)cc(O)cc1O`, the Potency result in the assay on N140, with P93_24, with P94_40, in the assay on PAD, in the assay on PC15 and in the assay on PC26 was “inactive” throughout. Besides, the Potency entry in the assay on PC49, in the assay with SC27B, in the assay on TAB109 and with TAB113 was “inactive” each time.
Turning to `CCN(CC)C(=O)N1CCN(C)CC1`, the Potency result with N140, in the assay with P93_24, with P94_40, with PAD, with PC15 and with PC26 was “inactive” in each case. Besides, the Potency entry with PC49, with SC27B, in the assay on TAB109 and in the assay with TAB113 was “inactive” in each case.
Turning to `Nc1ccc(C(=O)Nc2ccccc2N)cc1`, the Potency result in the assay on N140, with P93_24, with P94_40, in the assay on PAD, in the assay with PC15 and with PC26 was “inactive” in each case. Moreover, the Potency entry with PC49, in the assay with SC27B, with TAB109 and in the assay with TAB113 was “inactive” throughout.
As to `COc1cc(C(=S)N2CCOCC2)cc(OC)c1OC`, the Potency result in the assay on N140, with P93_24, with P94_40, in the assay with PAD, in the assay on PC15 and in the assay on PC26 was “inactive” in each case. Also, the Potency entry with PC49, in the assay with SC27B, in the assay on TAB109 and in the assay on TAB113 was “inactive” each time.
Regarding `NCCC(O)(P(=O)(O)O)P(=O)(O)O`, the Potency result with N140, in the assay on P93_24, with P94_40, in the assay on PAD, in the assay on PC15 and with PC26 was “inactive” in each case. Also, the Potency result with PC49, in the assay with SC27B, with TAB109 and in the assay with TAB113 was “inactive” in each case.
For `CCN1CCN(c2cc3c(cc2F)c(=O)c(C(=O)O)cn3C2CC2)CC1`, the Potency entry with N140, in the assay with P93_24, with P94_40, with PAD, with PC15 and in the assay with PC26 was “inactive” in each case. Further, the Potency result in the assay with PC49, in the assay with SC27B, in the assay on TAB109 and in the assay on TAB113 was “inactive” throughout.
Turning to `CCCCCCCCCCCCCCCCOP(=O)([O-])OCC[N+](C)(C)C`, the Potency entry in the assay with N140, with P93_24, in the assay with P94_40, in the assay on PAD, in the assay with PC15 and with PC26 was “inactive” throughout. Also, the Potency entry in the assay on PC49, in the assay with SC27B, in the assay on TAB109 and in the assay with TAB113 was “inactive” in each case.
For `Cc1c(C(N)=O)cc([N+](=O)[O-])cc1[N+](=O)[O-]`, the Potency result in the assay with N140, in the assay with P93_24, with P94_40, in the assay with PAD, with PC15 and in the assay on PC26 was “inactive” throughout. For the same compound, the Potency result in the assay on PC49, with SC27B, in the assay on TAB109 and in the assay on TAB113 was “inactive” throughout.
Turning to `COc1cccc2c1C(=O)c1c(O)c3c(c(O)c1C2=O)C[C@@](O)(C(C)=O)C[C@@H]3O[C@H]1C[C@H](N)[C@H](O)[C@H](C)O1`, the Potency was 4.47 µM (active) in the assay on N140; 3.98 µM (active) in the assay on P93_24; 3.55 µM (active) in the assay with P94_40; 4.47 µM (active) in the assay with PAD; 10 µM (active) in the assay with PC15; 5.36 µM (active) with PC26. Further, the Potency in the assay with PC49 is 7.08 µM (active); in the assay on SC27B, 5.01 µM (active); in the assay with TAB109, 3.55 µM (active); with TAB113, 5.01 µM (active).
With `CCCCOc1ccc(OCCCN2CCOCC2)cc1`, the Potency result in the assay with N140, in the assay with P93_24, with P94_40, in the assay on PAD, in the assay on PC15 and in the assay with PC26 was “inactive” each time. The Potency entry with PC49, in the assay with SC27B, in the assay on TAB109 and in the assay on TAB113 was “inactive” throughout.
`CC(O)C(=O)O` (stereo not given): the Potency entry in the assay with N140, in the assay with P93_24, with P94_40, in the assay on PAD, with PC15 and in the assay with PC26 was “inactive” each time. Besides, the Potency result with PC49, with SC27B, with TAB109 and in the assay with TAB113 was “inactive” throughout.
Consider `Oc1c(Cl)cc(Cl)cc1Sc1cc(Cl)cc(Cl)c1O`, for which the Potency entry in the assay with N140, with P93_24, in the assay on P94_40, with PAD, in the assay with PC15 and in the assay on PC26 was “inactive” throughout. Besides, the Potency entry with PC49, in the assay on SC27B, with TAB109 and with TAB113 was “inactive” throughout.
Consider `CCN1CCC[C@H]1CNC(=O)c1c(OC)ccc(Br)c1OC`, for which the Potency entry with N140, in the assay with P93_24, in the assay on P94_40, with PAD, in the assay on PC15 and in the assay with PC26 was “inactive” each time. The Potency entry in the assay on PC49, with SC27B, with TAB109 and with TAB113 was “inactive” in each case.
As for `N[C@H](CO)C(=O)O`, the Potency result with N140, in the assay on P93_24, in the assay with P94_40, in the assay with PAD, in the assay on PC15 and in the assay with PC26 was “inactive” in each case. Further, the Potency entry in the assay on PC49, with SC27B, with TAB109 and with TAB113 was “inactive” each time.
